Measurements: PubChem BioAssay (NCATS)
Records with an inconclusive call do not appear. Active and inactive are the calls of the source. Unless noted, calls follow the shape of the full dose curve. Square brackets hold non-standard residues; d marks the D form. Peptide text beside a SMILES is read from it. ξ: configuration not given here. d(hArg(Et2)) = CCN=C(NCC)NCCCC[C@@H](N)C(=O)O; hArg(Et2) = CCN=C(NCC)NCCCC[C@H](N)C(=O)O; Phe(4-Cl) = N[C@@H](Cc1ccc(Cl)cc1)C(=O)O; ξ2Nal = NC(Cc1ccc2ccccc2c1)C(=O)O; 3Pal = N[C@@H](Cc1cccnc1)C(=O)O; ξP = O=C(O)C1CCCN1

Key:
[1] = Primary qHTS for inhibitors of SARS-S pseudo-typed particle cell entry (AID 1479145); details: outcome: dose series up to 57.1 µM unless noted; also: nearly all actives have a fitted effect of over 45% in size
[2] = Primary qHTS for Huh7 cytotoxicity: counterscreen for inhibitors of MERS-S pseudotyped particle cell entry (AID 1479147); details: outcome: dose series up to 57.1 µM unless noted
[3] = Primary qHTS for inhibitors of MERS-S pseudo-typed particle cell entry (AID 1479149); details: outcome: dose series up to 57.1 µM unless noted; also: nearly all actives have a fitted effect of over 60% in size
[4] = Primary qHTS for Vero E6 cytotoxicity: counterscreen for inhibitors of SARS-S pseudo-typed particle cell entry (AID 1479150); details: outcome: dose series up to 57.1 µM unless noted
[5] = Cytotoxicity counterscreen for inhibitors of SARS-CoV-2 cell entry (AID 1645845); details: outcome: dose series up to 57.1 µM unless noted; also: nearly all actives have a fitted effect of over 50% in size
How it was run: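 After a 15 min room-temperature ATPLite 1step step, luminescence reflected ATP remaining in HEK293-ACE2 cells exposed to compound for 1 h plus 48 h at 37 C, with percent activity set by cell and no-cell controls.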

[6] = Confirmatory qHTS to identify inhibitors of SARS-CoV-2 cell entry (AID 1645844); also: nearly all actives have a fitted effect of over 45% in size
How it was run: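 Using stable human ACE2 Expi293F cells, compounds preincubated 1 hr before spike pseudoparticle infection; luciferase signal after 48 hr at 37C, 5% CO2, normalised to spike PP and no-fusion-protein PP wells.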

[7] = Primary qHTS to identify inhibitors of SARS-CoV-2 cell entry (AID 1645846); details: SARS-CoV-2 pseudovirus cell entry assay, luminescence; activity change, negative = inhibition: at 57.1 µM (top of the series) unless noted; also: nearly all actives have a fitted effect of over 45% in size
How it was run: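 HEK293-ACE2 (Expi293F, stable hACE2), 1500 cells/well, o/n 37C; cpd 23 nL pin, 1 h; MLV-PP w/ SARS-CoV-2-S (Wuhan-Hu-1, Δ19 C-term); 48 h 37C; Bright-Glo luminescence; normalized vs S-PP and bald PP.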

[8] = VSVG counterscreen qHTS to identify inhibitors of SARS-CoV-2 cell entry (AID 1645847); also: nearly all actives have a fitted effect of over 65% in size
How it was run: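 Expi293F/hACE2 cells, overnight plating; cpd 1 h, 37C/5% CO2; + VSV-G PP (MLV pseudotyping), 48 h; supernatant removed, Bright-Glo luciferase read. Norm: VSV-G PP and bald PP wells.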

[9] = target: Cytochrome P450 2D6 (Homo sapiens) (UniProt P10635); experiment: Cytochrome P450 family 2 subfamily D member 6 (CYP2D6) small molecule antagonists: luciferase biochemical (cell-free) qHTS assay (AID 1645840; active = well fitted curve in the direction sought with a large enough effect in the repeat runs; an effect the other way counts as inactive or inconclusive; also: nearly all actives have a fitted effect of over 55% in size; also: potency is read from the fitted curve at half-maximal effect)
How it was run: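 P450-Glo CYP2D6 system: proluciferin substrate converted by enzyme to luciferin, read by luminescence proportional to activity. Enzyme-substrate mix with compound 10 min at room temperature, then NADPH regeneration 1 h before detection reagent.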

[10] = target: Cytochrome P450 2C9 (Homo sapiens) (UniProt P11712); experiment: Cytochrome P450 family 2 subfamily C member 9 (CYP2C9) small molecule antagonists: luciferase biochemical (cell-free) qHTS assay (AID 1645842; active = well fitted curve in the direction sought with a large enough effect in the repeat runs; an effect the other way counts as inactive or inconclusive; also: potency is read from the fitted curve at half-maximal effect; nearly all actives have a fitted effect of over 55% in size)
How it was run: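 P450-Glo CYP2C9 system: proluciferin substrate with enzyme in mix containing 0.4% BSA, 10 min at room temperature, then NADPH regeneration solution added and incubated 1 h at 37C. Detection reagent stopped reaction; luminescence read after 20 min as RLU.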

[11] = target: Glutathione peroxidase 1 (Homo sapiens) (UniProt P07203); experiment: Primary qHTS Assay for Inhibitors of Recombinant Selenoprotein Glutathione Peroxidase 1 (GPX1) (AID 1845191; active = well fitted curve in the direction sought with a large enough effect; an effect the other way counts as inactive or inconclusive; also: nearly all actives have a fitted effect of over 65% in size)
How it was run: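 GPX1 10 nM, GR 100 nM, GSH 1 mM, NADPH 0.5 mM, CHP 0.5 mM (final). 30-min cpd preincubation, RT. Ex340/Em450 read t=0, t=15 min.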

[12] = target: Phospholipid hydroperoxide glutathione peroxidase GPX4 (Homo sapiens) (UniProt P36969); experiment: Primary qHTS Assay for Inhibitors of Recombinant Selenoprotein Glutathione Peroxidase 4 (GPX4) (AID 1845192; active = well fitted curve in the direction sought with a large enough effect; an effect the other way counts as inactive or inconclusive; also: nearly all actives have a fitted effect of over 65% in size; also: potency is read from the fitted curve at half-maximal effect)
How it was run: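 qHTS, GR-coupled: GPX4 200 nM + cpd 30 min RT → GSH 1 mM, NADPH 0.5 mM, GR 100 nM → CHP 0.5 mM start; fluor 340/450 at t0 and t15 min; no-enzyme wells as control.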

Cytochrome P450 2D6 (Homo sapiens), sequence (P10635 whole entry, looked up): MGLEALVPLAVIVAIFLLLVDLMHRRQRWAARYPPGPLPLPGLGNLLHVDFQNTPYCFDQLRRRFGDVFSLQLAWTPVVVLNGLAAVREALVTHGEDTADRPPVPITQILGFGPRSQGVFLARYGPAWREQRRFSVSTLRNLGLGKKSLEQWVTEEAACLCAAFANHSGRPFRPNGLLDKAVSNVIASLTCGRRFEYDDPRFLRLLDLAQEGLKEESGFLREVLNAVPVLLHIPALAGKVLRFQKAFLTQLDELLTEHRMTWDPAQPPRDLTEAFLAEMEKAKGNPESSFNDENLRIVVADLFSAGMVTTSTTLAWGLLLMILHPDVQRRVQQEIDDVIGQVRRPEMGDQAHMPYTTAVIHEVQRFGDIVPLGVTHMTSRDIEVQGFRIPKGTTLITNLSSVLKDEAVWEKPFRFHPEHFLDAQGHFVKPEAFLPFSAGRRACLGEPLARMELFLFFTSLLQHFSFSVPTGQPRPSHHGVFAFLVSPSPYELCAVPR
Phospholipid hydroperoxide glutathione peroxidase GPX4 (Homo sapiens), sequence (P36969 whole entry, looked up): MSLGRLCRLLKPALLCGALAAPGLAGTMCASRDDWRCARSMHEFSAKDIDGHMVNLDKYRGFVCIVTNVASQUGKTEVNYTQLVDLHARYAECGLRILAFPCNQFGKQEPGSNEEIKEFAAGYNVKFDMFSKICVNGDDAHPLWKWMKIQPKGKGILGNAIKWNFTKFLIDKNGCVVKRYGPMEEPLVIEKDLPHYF
Cytochrome P450 2C9 (Homo sapiens), sequence (P11712 whole entry, looked up): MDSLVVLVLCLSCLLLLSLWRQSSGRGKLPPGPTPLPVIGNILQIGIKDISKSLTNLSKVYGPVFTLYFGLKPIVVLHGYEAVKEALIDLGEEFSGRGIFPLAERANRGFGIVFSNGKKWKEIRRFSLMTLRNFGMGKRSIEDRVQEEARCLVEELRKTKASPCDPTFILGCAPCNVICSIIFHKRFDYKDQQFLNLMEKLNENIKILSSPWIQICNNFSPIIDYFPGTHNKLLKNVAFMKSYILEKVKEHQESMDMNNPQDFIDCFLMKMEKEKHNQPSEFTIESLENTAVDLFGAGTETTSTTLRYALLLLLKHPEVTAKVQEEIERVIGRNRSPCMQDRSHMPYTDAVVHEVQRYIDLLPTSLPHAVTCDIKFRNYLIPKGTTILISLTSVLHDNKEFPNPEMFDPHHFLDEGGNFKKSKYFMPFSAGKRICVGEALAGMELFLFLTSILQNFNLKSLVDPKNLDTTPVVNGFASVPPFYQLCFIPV
Glutathione peroxidase 1 (Homo sapiens), sequence (P07203 whole entry, looked up): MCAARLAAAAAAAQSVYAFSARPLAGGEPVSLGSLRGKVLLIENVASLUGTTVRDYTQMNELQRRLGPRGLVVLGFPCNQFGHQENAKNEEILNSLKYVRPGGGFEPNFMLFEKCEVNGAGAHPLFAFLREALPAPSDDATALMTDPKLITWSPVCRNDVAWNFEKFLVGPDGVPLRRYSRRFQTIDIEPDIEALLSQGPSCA

Cc1ncc([N+](=O)[O-])n1CCOC(=O)c1ccccc1
inactive: Potency [1] | Potency [2] | Potency [3] | Potency [4] | Potency [5]

CN(CC(O)CO)C(=O)c1c(I)c(NC(=O)C(CO)CO)c(I)c(C(=O)N(C)CC(O)CO)c1I (stereo not drawn)
inactive: Potency [1] | Potency [2] | Potency [3] | Potency [4] | Potency [5]

CCNC(=NCCCC[C@H](NC(=O)[C@H](CC(C)C)NC(=O)[C@@H](CCCCN=C(NCC)NCC)NC(=O)[C@@H](Cc1ccc(O)cc1)NC(=O)[C@@H](CO)NC(=O)[C@H](Cc1cccnc1)NC(=O)[C@H](Cc1ccc(Cl)cc1)NC(=O)C(Cc1ccc2ccccc2c1)NC(C)=O)C(=O)N1CCCC1C(=O)N[C@H](C)C(N)=O)NCC (stereo partly drawn) (Ac-[ξ2Nal][Phe(4-Cl)][3Pal][dS][dY][d(hArg(Et2))]L[hArg(Et2)][ξP][dA]-NH2)
inactive: Potency [1] | Potency [2] | Potency [3] | Potency [4]

CCCCCCCCCCCCCCCCCCCCCC(=O)Nc1ccn([C@@H]2O[C@H](CO)[C@@H](O)[C@@H]2O)c(=O)n1
inactive: Potency [1] | Potency [2] | Potency [3] | Potency [4] | Potency [6] | Potency [5] | Potency [8]
-93.7% [at 27.1 µM]: activity change, negative = inhibition [7]

CC(Cc1ccc2c(c1)OCO2)NCC(O)c1ccc(O)c(O)c1 (stereo not drawn)
inactive: Potency [1] | Potency [2] | Potency [3] | Potency [4] | Potency [5] | Potency [11]
active: Potency [9] 0.674 µM | Potency [10] 15.1 µM | Potency [12] 15.8 µM

CC(C)C(=O)OCC(=O)[C@@]12OC(C3CCCCC3)O[C@@H]1C[C@H]1[C@@H]3CCC4=CC(=O)C=C[C@]4(C)[C@H]3[C@@H](O)C[C@@]12C (stereo partly drawn)
inactive: Potency [1] | Potency [2] | Potency [3] | Potency [4] | Potency [5]

C[N+](C)(C)C1CCC(CC2CCC([N+](C)(C)C)CC2)CC1 (stereo not drawn)
inactive: Potency [1] | Potency [2] | Potency [3] | Potency [4]

CCOC(=O)C=C(C)C=CC[C@@H](C)CCCC(C)C
inactive: Potency [1] | Potency [2] | Potency [3] | Potency [4] | Potency [9] | Potency [11] | Potency [12]
active: Potency [10] 10.7 µM

NC(=O)[C@H]1O[C@@H](O)[C@H](O)[C@@H](O)[C@@H]1O
inactive: Potency [1] | Potency [2] | Potency [3] | Potency [4] | Potency [5]
